Screens as filed in PubChem.
Compounds with a hit are over-represented: about 3% of the library has one in this group of screens.
mTORC1 inh: inhibitors of mTORC1 signaling in Tsc2-/- p53-/- MEF cells | Tsc2-/- p53-/- MEF, phospho-rpS6 immunofluorescence/PI, 24 h | Potency, µM (doses to about 38.3 µM), most hits filed as inhibitors | actives 0.78% (n = 44,000) | AID 493208; note: nearly all actives have a fitted effect of over 50% in size
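Plate MEFs (Tsc2-/-, p53-/-, empty vector) in DMEM/10% FBS; after 24 h add compound, incubate 24 h at 37 degree Celsius; fix in PFA/TX-100, block, stain phospho-rpS6 and 10 uM PI; scan at 488 nm; report % positive cells.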
p53null 39C tox: kills p53 null cells at the nonpermissive temperature | Potency, µM (highest dose often 46.1 µM), most hits filed as cytotoxic | AID 904 | actives 0.97% (n = 55,000) | H1299 p53-null (neo) cells, 39C, ATPlite viability, 24 h; note: nearly all actives have a fitted effect of over 50% in size
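Concentration-response (up to 46 uM) was run for 24 h at the nonpermissive 39C on H1299-p53A138V or H1299-neo cells. ATP content was measured with ATPlite luminescence. AC50 values were Hill-modeled after normalizing between DMSO and 100 uM tamoxifen killing.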
p53null 32C kill: kills p53 null cells at the permissive temperature; H1299-neo p53 null cells, ATP luminescence, 24 h, 32C; Potency, µM (titrated, usually from 46.1 µM), most hits filed as cytotoxic; actives 0.62% (n = 55,000); AID 903; note: nearly all actives have a fitted effect of over 55% in size
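H1299-neo, 600 cells/well; overnight 37C; cpd up to 46 uM, 24 h at 32C; ATPlite luminescence after 20 min RT; normalized to DMSO (0%) and tamoxifen 100 uM (100% kill); Hill-fit AC50.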
PMP22 txn: modulates PMP22 transcription in S16 Schwann cells | S16 Pmp22-F2sN Schwann cells, FLuc/NLuc coincidence luminescence, 24 h | Potency, µM (titrated, usually from 57.5 µM), usual class: inhibitors | actives 2% (n = 43,000); active = clear falling dose curves in both reporters; inconclusive = both reporters move, but less clearly or upward; inactive = either reporter flat; the % is the NLuc reporter signal
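Reporter cells (S16 Pmp22-F2sN, 500–1,000 per well) exposed to compounds for 24 h, 37C, 5% CO2; lysis with FLuc read after 10 min, then Stop&Glo and NLuc read after 10 min.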
S16 viability: toxic to S16 Pmp22-F2sN Schwann cells | S16 Pmp22-F2sN Schwann cells (luciferase reporters placed in the Pmp22 gene) viability, CellTiter-Glo, 24 h | Potency, µM (series often up to 57.5 µM), actives largely listed as cytotoxic | actives 0.48% (n = 43,000) | AID 1508642; note: nearly all actives have a fitted effect of over 65% in size
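Rat S16 Schwann reporter line, 24 h treatment with library compounds delivered at 23 nL per well. Cell viability by CellTiter-Glo luminescence.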
OvCa metastasis: inhibitors of ovarian cancer cell adhesion and invasion in omental model; Potency, µM (highest dose often 45.8 µM), most hits filed as inhibitors; SKOV3ip1-GFP adhesion/invasion on 3D omental model, fluorescence; actives 0.1% (n = 46,000); note: nearly all actives have a fitted effect of over 65% in size
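A 3D layer of primary human omental fibroblasts, mesothelial cells, fibronectin and collagen I, grown 48 hr, received SKOV3ip1-GFP cells in serum-free medium plus compounds at 0.36-46 umol/L. After 2 hr RT and 16 hr 37 C, fixed adherent GFP cells were counted; normalized to DMSO and tomatine.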
NLuc saturating: counter-screen for PMP22 expression modulators: NanoLuc inhibition, saturating substrate; shares compounds with PMP22 txn; Secreted NLuc enzyme (filtered S16 cell medium), Nano-Glo luminescence; Potency, µM (series often up to 57.5 µM), usual class: inhibitors; actives 4% (n = 690); AID 1508638
NLuc Km ctr: NanoLuc inhibition at Km substrate, PMP22 artifact check. Potency, µM (titrated, usually from 57.5 µM), most hits filed as inhibitors. secreted NLuc enzyme, coelenterazine luminescence, Km conditions. shares compounds with PMP22 txn. actives 5% (n = 690)
FLuc ctr PMP22: counter-screen for PMP22 expression modulators: firefly luciferase inhibition | shares compounds with PMP22 txn | purified P. pyralis FLuc, luminescence, 10 min | Potency, µM (highest dose often 57.5 µM), actives largely listed as inhibitors | 690 tested, under 10 active | AID 1508640
Target sequence (P08659 whole entry, looked up): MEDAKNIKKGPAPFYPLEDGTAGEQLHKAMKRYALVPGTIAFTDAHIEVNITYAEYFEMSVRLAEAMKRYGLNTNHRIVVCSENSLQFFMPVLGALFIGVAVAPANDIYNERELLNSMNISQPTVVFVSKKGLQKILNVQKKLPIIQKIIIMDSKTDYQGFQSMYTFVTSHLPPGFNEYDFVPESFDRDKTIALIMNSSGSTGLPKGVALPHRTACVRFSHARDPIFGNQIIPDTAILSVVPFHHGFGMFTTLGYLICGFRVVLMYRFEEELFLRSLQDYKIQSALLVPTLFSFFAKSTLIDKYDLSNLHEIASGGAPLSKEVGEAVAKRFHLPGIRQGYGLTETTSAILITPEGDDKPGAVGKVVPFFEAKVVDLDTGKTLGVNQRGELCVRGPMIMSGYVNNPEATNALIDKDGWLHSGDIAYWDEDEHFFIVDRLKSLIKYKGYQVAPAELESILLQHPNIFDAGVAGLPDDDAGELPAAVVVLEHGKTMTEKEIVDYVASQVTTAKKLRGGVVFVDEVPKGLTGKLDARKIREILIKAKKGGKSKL
S16 viab conf: S16 Schwann cell cytotoxicity, confirmatory; shares compounds with PMP22 txn; S16 Schwann cells viability, CellTiter-Glo ATP luminescence, 24 h; Potency, µM (top dose mostly 57.5 µM), most hits filed as cytotoxic; actives 7% (n = 690); AID 1508641
PMP22 txn cnf: PMP22 transcription modulation, confirmatory. shares compounds with PMP22 txn. S16 Schwann cells Pmp22-F2sN, dual luciferase, 24 h. Potency, µM (highest dose often 57.5 µM), most hits filed as inhibitors. actives 22% (n = 690); active = clear falling dose curves in both reporters; inconclusive = both reporters move, but less clearly or upward; inactive = either reporter flat; the % is the FLuc reporter signal
PMP22 prot conf: rat PMP22 protein level modulation, confirmatory. shares compounds with PMP22 txn. S16 Schwann cells Pmp22-HiBiT, luminescence, 48 h. Potency, µM (titrated, usually from 27.9 µM), actives largely listed as inhibitors. 95 tested, under 10 active
Target sequence (P25094 whole entry, looked up): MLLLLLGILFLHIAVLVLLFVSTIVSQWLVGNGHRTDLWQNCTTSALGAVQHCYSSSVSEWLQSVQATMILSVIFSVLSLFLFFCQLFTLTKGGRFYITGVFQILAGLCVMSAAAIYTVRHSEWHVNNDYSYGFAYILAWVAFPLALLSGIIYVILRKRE
Each line names hits and unclear results; the compound was inactive in the other large screens (follow-up assays come after a bar, where shown). Unless noted, calls come from the whole dose curve; as a rule, active = well fitted curve in the direction sought with a large enough effect; inconclusive = small, poorly fitted or top-dose-only effect, or another doubt; inactive = no such curve, though single readings can be large; an effect the other way counts as inactive or inconclusive.

CCS(=O)(=O)c1ncc(Cl)c(C(=O)Nc2c(C(=O)c3ccc(C)cc3)oc3ccccc23)n1	PMP22 txn 2.1µM, S16 viability inconclusive | NLuc saturating inactive | NLuc Km ctr inconclusive | FLuc ctr PMP22 inactive | S16 viab conf inconclusive | PMP22 txn cnf 9.3µM | PMP22 prot conf inactive
O=C(O)C1=CC(O)C(O)[C@H](O)C1 (some centres not stated)	none (no result: mTORC1 inh, p53null 39C tox, p53null 32C kill, PMP22 txn, S16 viability)
CC(NC(=O)c1cccc(Nc2nc3ccccc3n3nnnc23)c1)c1ccccc1 (configuration not stated)	PMP22 txn 11µM, S16 viability inconclusive | NLuc saturating inactive | NLuc Km ctr inactive | FLuc ctr PMP22 inactive | S16 viab conf 17µM | PMP22 txn cnf inconclusive
Cc1cccc(CS(=O)(=O)c2ncc(Cl)c(C(=O)Nc3nc4ccc(F)cc4s3)n2)c1	mTORC1 inh inconclusive, PMP22 txn 6.5µM, S16 viability inconclusive | NLuc saturating inconclusive | NLuc Km ctr inconclusive | FLuc ctr PMP22 inactive | S16 viab conf inconclusive | PMP22 txn cnf 10µM | PMP22 prot conf inconclusive
CC(=O)NCCC(=O)N[C@@H](CCC(N)=O)C(=O)N[C@@H](CO)C(=O)N[C@@H](CCC(N)=O)C(=O)N[C@@H](CCC(N)=O)C(=O)N[C@H](C(=O)N[C@@H](Cc1ccccc1)C(=O)N[C@]1(C)CCCCCCC=CCCC[C@@](C)(C(=O)N[C@@H](CCC(N)=O)C(=O)N[C@@H](CC(N)=O)C(N)=O)NC(=O)[C@H](CC(C)C)NC(=O)[C@H](CC(C)C)NC(=O)[C@@H](CCCNC(=N)N)NC(=O)[C@H](Cc2c[nH]c3ccccc23)NC(=O)[C@H](CC(C)C)NC(=O)[C@H](CC(N)=O)NC1=O)[C@H](C)O	none (no result: mTORC1 inh, p53null 39C tox, p53null 32C kill, PMP22 txn, S16 viability)
CN(c1ncccc1CNc1nc(Nc2ccc3c(c2)CC(=O)N3)ncc1C(F)(F)F)S(C)(=O)=O	none (no result: mTORC1 inh, p53null 39C tox, p53null 32C kill, PMP22 txn, S16 viability)
COCCOC(=O)C1=C(C)NC2=C(C(=O)CC(c3ccccc3OC)C2)C1c1cccc(O)c1 (configuration not stated)	none (no result: mTORC1 inh, p53null 39C tox, p53null 32C kill, PMP22 txn, S16 viability)
CCOc1ccc2nc(NC(=O)c3nc(SC(C)C)ncc3Cl)sc2c1	PMP22 txn 18µM, S16 viability inconclusive | NLuc saturating inactive | NLuc Km ctr inactive | FLuc ctr PMP22 inactive | S16 viab conf inactive | PMP22 txn cnf inconclusive
COc1ccc(Nc2ncc(C(=O)N3CCN(c4cccc(Cl)c4)CC3)c3ccccc23)cc1	PMP22 txn 14µM | NLuc saturating inconclusive | NLuc Km ctr inactive | FLuc ctr PMP22 inactive | S16 viab conf inactive | PMP22 txn cnf inconclusive
CC(C)COc1ccccc1C1CC(=O)Nc2cc3c(cc21)OCO3 (configuration not stated)	mTORC1 inh inconclusive, p53null 39C tox inconclusive, PMP22 txn 8.4µM | NLuc saturating inconclusive | NLuc Km ctr inconclusive | FLuc ctr PMP22 inactive | S16 viab conf inactive | PMP22 txn cnf inconclusive
Cc1ccccc1S(=O)(=O)Cc1ccc(C(=O)N2CCN(c3cccc(Cl)c3)CC2)o1	mTORC1 inh inconclusive, PMP22 txn 12µM, S16 viability inconclusive | NLuc saturating inconclusive | NLuc Km ctr inactive | FLuc ctr PMP22 inactive | S16 viab conf inactive | PMP22 txn cnf 9.7µM | PMP22 prot conf inconclusive
CCOC(=O)c1c(NC(=O)c2ccc(S(=O)(=O)N3CCC(C)CC3)cc2)sc2c1CCN(C)C2	mTORC1 inh 15µM, PMP22 txn 18µM, S16 viability inconclusive, OvCa metastasis inconclusive | NLuc saturating inconclusive | NLuc Km ctr inconclusive | FLuc ctr PMP22 inactive | S16 viab conf inconclusive | PMP22 txn cnf 18µM
O=C(Nc1cccc(Br)c1)c1cccc(S(=O)(=O)N2CCCCCC2)c1	none (no result: mTORC1 inh, p53null 39C tox, p53null 32C kill, PMP22 txn, S16 viability)
COc1cccc(N2CCN(C(=O)c3ccc(CS(=O)c4cccc(Cl)c4)o3)CC2)c1 (configuration not stated)	mTORC1 inh inconclusive, PMP22 txn 5µM | NLuc saturating inconclusive | NLuc Km ctr inconclusive | FLuc ctr PMP22 inactive | S16 viab conf inactive | PMP22 txn cnf inconclusive
CCCN(C(=O)c1cc2c(s1)-c1ccccc1OC2)c1ccccc1F	PMP22 txn inconclusive
COc1ccc(Nc2ncc(C(=O)N3CCN(c4ccc(OC)cc4)CC3)c3ccccc23)cc1	PMP22 txn inconclusive
O=C(c1ccc(CS(=O)c2ccccc2Cl)o1)N1CCN(c2cccc(C(F)(F)F)c2)CC1 (configuration not stated)	mTORC1 inh inconclusive, p53null 39C tox inconclusive, PMP22 txn 12µM | NLuc saturating inactive | NLuc Km ctr inconclusive | FLuc ctr PMP22 inactive | S16 viab conf inactive | PMP22 txn cnf inconclusive | PMP22 prot conf inconclusive
COc1ccc2nc(NC(=O)c3nc(SCc4cccc(C)c4)ncc3Cl)sc2c1	PMP22 txn 10µM | NLuc saturating inactive | NLuc Km ctr inactive | FLuc ctr PMP22 inactive | S16 viab conf inconclusive | PMP22 txn cnf inconclusive
COc1ccc(CC(=O)Nc2sc3c(c2C(=O)Nc2cccc(C)c2)CCCCC3)cc1	mTORC1 inh 9.3µM, p53null 39C tox inconclusive, PMP22 txn 10µM, S16 viability 25µM | NLuc saturating inactive | NLuc Km ctr inactive | FLuc ctr PMP22 inactive | S16 viab conf inconclusive | PMP22 txn cnf inconclusive
CON=C(C(=O)N[C@@H]1C(=O)N2C(C(=O)O)=C(CSC(=O)c3ccco3)CS[C@H]12)c1csc(N)n1	none (no result: mTORC1 inh, p53null 39C tox, p53null 32C kill, PMP22 txn, S16 viability)
